Results: PubChem BioAssay (Tox21)
Values without a mark were called inactive. Results filed as inconclusive are left out. A call without a number means that no potency is given here. The source made the active and inactive calls. Unless noted, the call rests on the fitted dose curve.

What was measured:
[1] = Nuclear factor erythroid 2-related factor 2/antioxidant responsive element (Nrf2/ARE) small molecule agonists: qHTS cell viability counter screen in human keratinocytes (AID 1919968; active means well fitted curve in the direction sought with a large enough effect in the repeat runs; an effect the other way counts as inactive or inconclusive; further: nearly all actives have a fitted effect of over 55% in size)
In short: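 HaCaT ARE reporter line, 1,500 cells/well; 5 h settle, 37 C/5% CO2; cpd in DMSO pinned; 23 h exposure; CellTiter-Fluor, 1 h; fluorescence.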

[2] = biological target: KiSS-1 receptor (Homo sapiens) (UniProt Q969F8); assay: Human kisspeptin (KISS1R) small molecule agonists, calcium flux assay in KISS1R-HEK293 cells (AID 1920064; active means well fitted curve in the direction sought with a large enough effect in the repeat runs; an effect the other way counts as inactive or inconclusive)
In short: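 Stable human KISS1R HEK293 line; 18 h plating, 37 C/5% CO2; calcium dye 1 h 37 C; compound pin transfer; kinetic fluorescence Ex/Em 480/540, 3 min.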

[3] = G protein-coupled receptor (GPCR) small molecule agonists, calcium flux assay: HEK293 wild type cell line counter screen (AID 1920065)
In short: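 Kinetic fluorescence at Ex/Em 480/540, recorded every second over 3 min, served as the read-out after compound addition. Each compound was tested at 15 concentrations in triplicate on cells pre-loaded with calcium dye for 1 h.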

[4] = p53 small molecule agonists, cell-based qHTS assay with human liver microsomes (AID 1963577)
In short: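 Compounds act here after metabolic activation: human liver microsomes and NADPH, both at 0.5 mg/mL final, were co-added to p53RE-bla cells. Incubation ran 16 h at 37 C, followed by LiveBLAzer detection.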

[5] = p53 small molecule agonists, cell-based qHTS assay with rat liver microsomes (AID 1963578)
In short: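 Read-out is beta-lactamase reporter fluorescence (LiveBLAzer, 2 h, room temperature, dark) in p53RE-bla cells treated 16 h at 37 C with compound, rat liver microsomes and NADPH, both 0.5 mg/mL final.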

[6] = p53 small molecule agonists, cell-based qHTS assay with human liver microsomes: qHTS cell viability counter screen (AID 1963579); further: nearly all actives have a fitted effect of over 45% in size; further: potency means the concentration at half of the fitted maximal effect
In short: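 Cells carrying the p53 response-element beta-lactamase reporter are treated for 16 h at 37 C with test compounds in the presence of human liver microsomes and NADPH (both 0.5 mg/mL final); ATP-based CellTiter-Glo luminescence then reports viability.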

[7] = p53 small molecule agonists, cell-based qHTS assay with rat liver microsomes: qHTS cell viability counter screen (AID 1963580); further: nearly all actives have a fitted effect of over 45% in size
In short: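 p53RE-bla HCT-116 cells (4,000/well) rested 5 h at 37 C, then given Tox21 compounds in DMSO with rat liver microsomes (0.5 mg/mL final) plus NADPH (0.5 mg/mL final) for 16 h at 37 C. Viability read by CellTiter-Glo luminescence after 30 min at room temperature.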

[8] = p53 small molecule agonists, cell-based qHTS assay: qHTS cell viability counter screen (AID 1963581); further: nearly all actives have a fitted effect of over 45% in size
In short: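 HCT-116 p53RE-bla cells, 4,000/well, plated 5 h before compound pin transfer; 16 h at 37 C; bla substrate 2 h RT; then CellTiter-Glo, 30 min RT, luminescence.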

[9] = p53 small molecule agonists, cell-based qHTS assay (AID 1963582; active means well fitted activation curve with a large enough effect in the signal ratio in the repeat runs, not every such curve was filed as active; the % refers to the signal ratio)
In short: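 Reporter line: p53RE-bla. Pre-incubation 5 h, 37 C, 5% CO2; compound (DMSO, pin tool) 16 h, 37 C; B/G FRET substrate 2 h RT; fluorescence intensity read.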

[10] = biological target: Beta-2 adrenergic receptor (Homo sapiens) (UniProt P07550); assay: Adrenergic beta2 receptor (ADRB2) small molecule antagonists, cell-based qHTS assay (AID 1963592); further: series mostly up to about 92 µM; nearly all actives have a fitted effect of over 50% in size
In short: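 Cells (CHO, stable ADRB2 overexpression) incubated 18-20hr at 37C; compounds added from DMSO; agonist mix (1nM isoproterenol, 100uM IBMX, 25uM Ro-20-1724) added; 0.5hr RT; d2-cAMP and anti-cAMP-cryptate added; 1hr RT; 665/615 nm read.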

[11] = biological target: 5-hydroxytryptamine receptor 2A (Homo sapiens) (UniProt P28223); assay: 5-hydroxytryptamine receptor 2A (HTR2A) small molecule antagonists, cell-based qHTS assay (AID 1963586); further: nearly all actives have a fitted effect of over 45% in size
In short: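 Antagonist-mode intracellular calcium assay: DOI (4 nM) added after 5 min compound pre-incubation at room temperature to dye-loaded HTR2A-CHO cells. Fluorescence followed for 3 min, sampled every second.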

[12] = biological target: 5-hydroxytryptamine receptor 2A (Homo sapiens) (UniProt P28223); assay: 5-hydroxytryptamine receptor 2A (HTR2A) small molecule agonists, cell-based qHTS assay (AID 1963587); further: nearly all actives have a fitted effect of over 30% in size
In short: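 HTR2A-CHO cells, plated 18 h at 37 C/5% CO2, dye-loaded 1 h at 37 C; compounds in DMSO added by pin tool (agonist mode). Intracellular calcium flux read as kinetic fluorescence on FDSS over 2 min at 1 s intervals.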

[13] = biological target: Muscarinic acetylcholine receptor M1 (Homo sapiens) (UniProt P11229); assay: Cholinergic receptor muscarinic 1 (CHRM1) small molecule antagonists, cell-based qHTS assay (AID 1963588); further: nearly all actives have a fitted effect of over 40% in size
In short: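 CHRM1-CHO calcium-flux assay, antagonist mode. Cells were seeded 18 h, dye-loaded 1 h at 37 C and given compound for 5 min at RT, then acetylcholine was added at 50nM. FDSS fluorescence was read 3 min; 15 concentrations, three runs.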

[14] = biological target: Muscarinic acetylcholine receptor M1 (Homo sapiens) (UniProt P11229); assay: Cholinergic receptor muscarinic 1 (CHRM1) small molecule agonists, cell-based qHTS assay (AID 1963589); further: nearly all actives have a fitted effect of over 35% in size
In short: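 Human M1 in stable CHO line; 18 h plating, 1 h dye load 37 C; cpd added (agonist mode); Ca2+ fluorescence kinetic read, 1 s intervals; 15 conc, 3 runs.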

[15] = cAMP Responsive Elements (CRE) small molecule agonists, cell-based qHTS assay (AID 1963590)
In short: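 HEK 293T CRE-bla, 2,000 cells/well, 18 h preincubation 37 C/5% CO2; cpds (DMSO) pinned, 3 h; LiveBLAzer B/G FRET substrate, 2 h RT.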

[16] = cAMP Responsive Elements (CRE) small molecule antagonists, cell-based qHTS assay (AID 1963591; active means well fitted inhibition curve with a large enough effect in the signal ratio in the repeat runs, not every such curve was filed as active; the % refers to the signal ratio)
In short: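 Beta-lactamase reporter read by FRET substrate (LiveBLAzer B/G) after 2 h at room temperature. CRE-bla HEK293T cells had received compound plus 0.25 uM (final) NKH477 for 3 h at 37 °C.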

[17] = biological target: Beta-2 adrenergic receptor (Homo sapiens) (UniProt P07550); assay: Adrenergic beta2 receptor (ADRB2) small molecule agonists, cell-based qHTS assay (AID 1963593);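 further: CHO cells stably overexpressing human ADRB2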
In short: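 CHO cells stably over-expressing ADRB2 were plated overnight at 37C, then dosed with compounds plus a stimulation mix containing 100uM IBMX and 25uM Ro-20-1724 for 0.5hr at room temperature. cAMP was measured by HTRF competition, 1hr.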

[18] = biological target: D(2) dopamine receptor (Homo sapiens) (UniProt P14416); assay: Dopamine D2 receptor (DRD2) small molecule agonists, cell-based qHTS assay (AID 1963594); further: nearly all actives have a fitted effect of over 35% in size
In short: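 HEK293 cells stably expressing DRD2 were cultured 24 h at 37 C, then given Ro20-1724 (0.1 mM final) and compounds for 10 min at room temperature. NKH477 (200nM) was then added for 30 min. cAMP was read by HTRF.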

[19] = biological target: D(2) dopamine receptor (Homo sapiens) (UniProt P14416); assay: Dopamine D2 receptor (DRD2) small molecule antagonists, cell-based qHTS assay (AID 1963595; active means well fitted inhibition curve with a large enough effect in the signal ratio in the repeat runs, with a control signal flat; the % refers to the signal ratio)
In short: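 In this cell-based antagonist screen, compounds act for 10 min at room temperature before a 30 min challenge with 12 nM quinpirole and 200 nM NKH477. cAMP is quantified by HTRF competition in DRD2-HEK293 cells containing 0.1 mM Ro20-1724.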

Chain of D(2) dopamine receptor (Homo sapiens) (P14416 whole entry, looked up): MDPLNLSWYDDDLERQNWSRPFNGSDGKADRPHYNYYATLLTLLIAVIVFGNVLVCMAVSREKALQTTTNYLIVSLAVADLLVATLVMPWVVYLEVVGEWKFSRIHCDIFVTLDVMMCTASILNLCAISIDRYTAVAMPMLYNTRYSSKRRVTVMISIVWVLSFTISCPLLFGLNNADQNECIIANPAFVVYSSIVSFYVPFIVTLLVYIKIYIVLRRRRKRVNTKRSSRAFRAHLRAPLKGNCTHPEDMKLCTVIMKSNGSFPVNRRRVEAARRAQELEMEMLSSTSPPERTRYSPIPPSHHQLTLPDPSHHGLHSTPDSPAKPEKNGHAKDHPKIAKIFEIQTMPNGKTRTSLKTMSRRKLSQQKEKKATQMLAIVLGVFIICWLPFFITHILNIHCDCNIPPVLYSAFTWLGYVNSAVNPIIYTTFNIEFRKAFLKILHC
Chain of Beta-2 adrenergic receptor (Homo sapiens) (P07550 whole entry, looked up): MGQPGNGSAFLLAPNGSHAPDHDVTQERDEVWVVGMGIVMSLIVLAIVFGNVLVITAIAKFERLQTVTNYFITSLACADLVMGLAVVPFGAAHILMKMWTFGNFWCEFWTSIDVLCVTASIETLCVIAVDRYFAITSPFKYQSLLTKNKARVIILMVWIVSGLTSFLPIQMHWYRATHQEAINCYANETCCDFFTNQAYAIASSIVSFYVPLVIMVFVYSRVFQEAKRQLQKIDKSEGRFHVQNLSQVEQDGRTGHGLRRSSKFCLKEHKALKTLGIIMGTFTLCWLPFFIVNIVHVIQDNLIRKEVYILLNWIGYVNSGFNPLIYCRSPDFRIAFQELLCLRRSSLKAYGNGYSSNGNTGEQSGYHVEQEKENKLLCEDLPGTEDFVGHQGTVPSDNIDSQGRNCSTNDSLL
Chain of 5-hydroxytryptamine receptor 2A (Homo sapiens) (P28223 whole entry, looked up): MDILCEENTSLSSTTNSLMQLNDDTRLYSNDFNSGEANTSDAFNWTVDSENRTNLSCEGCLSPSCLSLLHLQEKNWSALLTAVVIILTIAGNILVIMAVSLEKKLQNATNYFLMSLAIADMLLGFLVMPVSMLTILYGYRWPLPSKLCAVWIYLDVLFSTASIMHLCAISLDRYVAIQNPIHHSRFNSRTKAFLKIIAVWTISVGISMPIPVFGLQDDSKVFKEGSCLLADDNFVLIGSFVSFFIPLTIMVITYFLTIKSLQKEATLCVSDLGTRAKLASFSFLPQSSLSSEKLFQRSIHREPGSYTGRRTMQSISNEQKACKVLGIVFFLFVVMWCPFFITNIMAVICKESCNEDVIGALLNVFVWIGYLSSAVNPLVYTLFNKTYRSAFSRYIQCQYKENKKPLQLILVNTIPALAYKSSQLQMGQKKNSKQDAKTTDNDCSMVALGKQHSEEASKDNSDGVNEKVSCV
Chain of KiSS-1 receptor (Homo sapiens) (Q969F8 whole entry, looked up): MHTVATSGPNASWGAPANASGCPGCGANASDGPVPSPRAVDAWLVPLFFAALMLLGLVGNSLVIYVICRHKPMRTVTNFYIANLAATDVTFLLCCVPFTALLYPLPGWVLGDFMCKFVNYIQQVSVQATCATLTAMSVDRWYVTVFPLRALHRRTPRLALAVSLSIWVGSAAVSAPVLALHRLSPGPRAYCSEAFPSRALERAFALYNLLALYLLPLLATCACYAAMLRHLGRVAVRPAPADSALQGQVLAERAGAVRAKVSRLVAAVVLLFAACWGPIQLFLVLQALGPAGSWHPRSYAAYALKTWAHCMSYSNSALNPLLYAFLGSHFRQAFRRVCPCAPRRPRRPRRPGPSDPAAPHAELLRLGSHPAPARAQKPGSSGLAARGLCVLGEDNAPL
Chain of Muscarinic acetylcholine receptor M1 (Homo sapiens) (P11229 whole entry, looked up): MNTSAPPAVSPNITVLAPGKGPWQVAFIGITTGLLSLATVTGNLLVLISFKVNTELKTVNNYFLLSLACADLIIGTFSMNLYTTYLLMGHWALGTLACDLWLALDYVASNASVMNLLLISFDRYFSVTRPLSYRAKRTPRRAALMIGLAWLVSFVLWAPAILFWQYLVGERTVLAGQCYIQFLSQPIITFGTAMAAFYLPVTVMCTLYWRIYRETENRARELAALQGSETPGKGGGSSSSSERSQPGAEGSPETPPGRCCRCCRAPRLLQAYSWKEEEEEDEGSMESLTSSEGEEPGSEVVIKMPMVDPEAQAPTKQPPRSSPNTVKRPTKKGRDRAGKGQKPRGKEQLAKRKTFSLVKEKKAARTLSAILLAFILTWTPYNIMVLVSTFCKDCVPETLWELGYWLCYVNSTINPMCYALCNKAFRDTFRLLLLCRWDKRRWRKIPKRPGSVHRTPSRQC

SMILES	Potency [1]	Potency [2]	Potency [3]	Potency [4]	Potency [5]	Potency [6]	Potency [7]	Potency [8]	Potency [9]	Potency [10]	Potency [11]	Potency [12]	Potency [13]	Potency [14]	Potency [15]	Potency [16]	Potency [17]	Potency [18]	Potency [19]
N#CC(C#N)=Cc1ccc(O)c(O)c1	inactive	inactive	inactive	inactive	inactive	inactive	inactive	inactive	inactive	inactive									
CCCCCOC(=O)c1ccccc1C(=O)OCCCCC	inactive	inactive	inactive	inactive	inactive	inactive	inactive	inactive		inactive	inactive	inactive	inactive	inactive	inactive	inactive	inactive	inactive	inactive
CC(C)N(C(=O)SC/C(Cl)=C/Cl)C(C)C	inactive	inactive	inactive	inactive	inactive	inactive	inactive	inactive	inactive	inactive	inactive	inactive		inactive	inactive	inactive	inactive	inactive	inactive
BrCCCCCCBr	inactive	inactive	inactive	inactive	inactive	20.4 µM (active)	inactive	inactive	inactive	inactive	inactive	inactive	inactive		inactive		inactive	inactive	
[As]#[In]	inactive	inactive	inactive	inactive	inactive	inactive	inactive	inactive	inactive	inactive		inactive	inactive	inactive	inactive	inactive	inactive	inactive	inactive
CC(C)CC(C)N (stereo not drawn)	inactive	inactive	inactive	inactive	inactive	inactive	inactive	inactive	inactive			inactive	inactive	inactive	inactive	inactive		inactive	
Cc1cc(Cl)ccc1O[C@H](C)C(=O)O	inactive	inactive	inactive	inactive	inactive	inactive	inactive	inactive	inactive	inactive	inactive		inactive	inactive		inactive		inactive	inactive
CCCCCCCCCCCCCN1CC(C)OC(C)C1 (stereo not drawn)	inactive	inactive	inactive	inactive	inactive	inactive	inactive	inactive	inactive	inactive	inactive	inactive		inactive	inactive		inactive	inactive	inactive
